DRD3 antagonist = blocks the human D3 dopamine receptor. hit rate 2.5% among 360,000. P35462. max response, negative = inhibition, %. D3R cells, DiscoveRx beta-arrestin luminescence, antagonist mode; stronger effect = lower value; in the data active = max response below about -50%; inconclusive = no clear call, values can overlap the other calls; also: % is scaled to controls: 0 for no effect and ±100 for the full control effect
Target sequence (P35462 whole entry, looked up): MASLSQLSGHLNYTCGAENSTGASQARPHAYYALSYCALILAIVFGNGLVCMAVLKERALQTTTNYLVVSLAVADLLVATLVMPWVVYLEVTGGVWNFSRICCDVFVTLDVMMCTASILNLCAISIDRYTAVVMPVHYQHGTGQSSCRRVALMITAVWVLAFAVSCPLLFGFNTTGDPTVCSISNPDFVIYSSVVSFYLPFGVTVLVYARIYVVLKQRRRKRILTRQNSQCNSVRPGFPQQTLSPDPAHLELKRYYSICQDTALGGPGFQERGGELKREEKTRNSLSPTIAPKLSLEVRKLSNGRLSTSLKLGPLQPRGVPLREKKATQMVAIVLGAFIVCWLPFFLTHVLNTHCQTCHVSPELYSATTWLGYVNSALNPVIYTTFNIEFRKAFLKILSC
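Cells expressing the human receptor were seeded at 1500 cells/well, incubated overnight at 37 degrees C in 5% CO2, then exposed to library compounds with dopamine controls for 90 minutes at 37 degrees C before luminescent detection.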
KB-V1 MDR tox = kills drug-selected multidrug resistant KB-V1 cells; AID 1347076; hit rate 3.4% among 400,000; Potency, µM (highest dose often 46.1 µM), actives largely listed as cytotoxic; KB-V1 MDR cells viability, CellTiter-Glo, 72 h; also: potency is read from the fitted curve at half-maximal effect; % is scaled to controls: 0 for no effect and ±100 for the full control effect; nearly all actives have a fitted effect of over 60% in size
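Cells of the MDR subline KB-V1 are plated, dosed with compound at multiple concentrations, and incubated 72 h at 37 degrees C; CellTiter-Glo is then added and luminescence read after 10 min.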
KB-3-1 cytotox = kills parental KB-3-1 adenocarcinoma cells. Potency, µM (top dose mostly 46.1 µM), most hits filed as cytotoxic. KB-3-1 viability, CellTiter-Glo ATP luminescence, 72 h. AID 1347075. hit rate 1.4% among 400,000; also: potency is read from the fitted curve at half-maximal effect; % is scaled to controls: 0 for no effect and ±100 for the full control effect; nearly all actives have a fitted effect of over 60% in size
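Cytotoxicity in the drug-sensitive parental line KB-3-1 was scored as loss of CellTiter-Glo luminescence following 72 h incubation with compound. Values come from curve fitting of normalized concentration-response data.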
D3 ag = activates the human D3 dopamine receptor. max activation, %. AID 652048. D3R DiscoveRx beta-arrestin cells, luminescence, 90 min. hit rate 0.58% among 410,000; in the data active = max activation above about 30%; also: 0% is about no effect
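Agonist-mode cell screen: cells plated at 1500/well and incubated overnight at 37 °C, then exposed to library compounds for 90 min at 37 °C. Detection reagent was added for 30–60 min at room temperature, and luminescence was read.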
SW480 rereplic = induces DNA re-replication in SW480 colon adenocarcinoma cells; SW480 DNA re-replication, Hoechst DNA content imaging, 48 h; Potency, µM (highest dose often 46.1 µM), without a hit: at the highest dose re-replication activation, hits mostly activators; hit rate 1.8% among 340,000; also: potency is read from the fitted curve at half-maximal effect; % of control where 0% means no effect; nearly all actives have a fitted effect of over 55% in size
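Hoechst fluorescence of nuclei (405 nm excitation, 500-530 nm emission) measured by plate-scanning imager after 48 hr compound exposure at 37 C; re-replication scored as increased number of nuclei with elevated intensity.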
MCF10A rereplic = induces DNA re-replication in MCF 10a normal breast cells. MCF 10A DNA re-replication, Hoechst nuclear intensity, 48 h. Potency, µM (top dose mostly 46.1 µM), without a hit: at the highest dose activity, positive = re-replication, hits mostly activators. hit rate 2.9% among 350,000; also: potency is read from the fitted curve at half-maximal effect; % of control where 0% means no effect; nearly all actives have a fitted effect of over 50% in size
Starred values were filed as active, the others as inactive; i = inactive; ? = inconclusive; / = no result given; ! = not confirmed by another sample. An excerpt weighted towards active compounds, which were near 8.9% of everything screened. Unless noted, calls follow the shape of the dose curve; as a rule, active = well fitted curve in the direction sought with a large enough effect; inconclusive = small, poorly fitted or top-dose-only effect, or another doubt; inactive = no such curve, though single readings can be large; an effect the other way counts as inactive or inconclusive.

SMILES	DRD3 antagonist	KB-V1 MDR tox	KB-3-1 cytotox	D3 ag	SW480 rereplic	MCF10A rereplic
CCOC(=O)c1cnc2c(ccc3ccccc32)c1Nc1ccc(OC)c(OC)c1	/	?	7.31µM*	13.8	/	/
Cc1cccc(NC(=O)C2(C)CC3c4ccccc4C2c2ccccc23)c1C (configuration not stated)	-20.0	7.31µM*	?	-3.4	-83.2%	7.9%
CC(C)CCNC(=O)C1CCN(S(=O)(=O)c2cccc3nsnc23)CC1	/	i	i	-8.2	/	/
Cc1ccc(-c2cc(C(=O)Nc3cc(C)on3)c3ccccc3n2)cc1	0.4	i	i	-2.2	?	11.6%
CCOc1ccc(-c2nnc(SCC(=O)NCc3ccccc3Cl)o2)cc1	/	i	i	-11.0	/	/
Cc1c(Cc2ccccc2)c(NCCN(C)C)n2c(nc3ccccc32)c1C#N	5.7	?	i	-6.9	29.1µM*	23.1µM*
Cn1cnnc1SCC(=O)Nc1ccc2nc(SCc3ccccc3F)sc2c1	15.8	20.6µM*	i	1.1	-0.1%	-1.9%
CCc1ccc(NCc2cc3cc(OC)c(OC)cc3n(CC(=O)Nc3cc(C)ccc3C)c2=O)cc1	/	?	?	3.5	/	/
O=C(Nc1ccc(F)cc1)C1CC(=O)n2cnnc2N1 (configuration not stated)	-16.6	i	i	-7.5	0.651µM*	-29.0%
C=C1CC(COc2ccc3c(C)c(Cl)c(=O)oc3c2)(c2ccccc2)OC1=O (configuration not stated)	-98.7*	?	?	-24.3	?	4.61µM*
OCCCN1CCN(CCCOc2ccccc2-c2ccccc2)CC1	?	?	i	-19.1	7.9%	10.5%
CCOC(=O)/C=c1\s/c(=C\c2ccc(-c3ccccc3)cc2)c(=O)n1CC(=O)NCc1ccc2c(c1)OCO2	4.7	i	?	-3.8	?	?
Cc1c(C(=O)NCc2ccc(Cl)c(Cl)c2)sc(=O)n1Cc1ccc(C(=O)N(C)C)cc1	12.9	?	?	3.9	/	/
CC(C)OC(=O)c1ccc(Cn2nnc3sc4c(c3c2=O)CCCC4)cc1	/	i	i	-1.2	/	/
N#Cc1c(NC(=S)NC(=O)c2ccccc2)sc2c1CCCC2	19.6	i	i	7.7	/	?
COc1cc(-c2c(-c3cc(OC)c(OC)c(OC)c3)noc2C)ccc1F	-2.4	0.411µM*	0.326µM*!	4.6	1.3µM*	?
COc1ccc(Br)cc1/C=N/NC(=O)CNC(=O)/C=C/c1ccccc1	-67.1*	i	i	-11.2	2.2%	?
Cc1nc(-c2ccc(NC(=O)/C=C\C(=O)O)cc2)cs1	0.4	i	i	0.8	-80.0%	-4.5%
COc1cc(/C=N/Nc2nc3c(c(=O)n(C)c(=O)n3C)n2Cc2ccccc2)ccc1OC(=O)c1ccco1	56.8	9.2µM*	?	65.6*	?	?
COC(=O)c1nn(-c2ccc(OC)cc2)c(=O)c2c(N)sc(C)c12	8.2	i	i	-1.0	29.1µM*	-3.7%
CCn1c(=O)c2sccc2n2c(CCCC(=O)Nc3ccc(Oc4ccccc4)cc3)nnc12	/	/	/	6.4	/	/
O=C(Nc1ccc(Cl)cc1)Nc1nnc(CSCc2ccccc2Cl)s1	20.3	i	?	8.1	3.3%	123.3%
Cc1ccccc1N1CCN(CCc2nnc3n2CCCC3)CC1	/	/	/	35.1*	/	/
O=C(Nc1ccc(Cl)cc1)Nc1nc(-c2ccccc2)cs1	4.5	i	i	-2.6	-8.2%	0.581µM*
Cc1ccc(C)c2c1cc(C)c1nnc(SCC(=O)Nc3nc4c(s3)CCCC4)n12	-0.5	i	i	6.1	1.8%	20.6µM*
SMILES	DRD3 antagonist	KB-V1 MDR tox	KB-3-1 cytotox	D3 ag	SW480 rereplic	MCF10A rereplic
CC(C)c1ccc(Cc2cn3cc(-c4cc5ccccc5oc4=O)nc3s2)cc1	/	?	0.581µM*	-3.9	/	/
O=C(NC1CCCCCCC1)C1c2ccccc2C(=O)N1Cc1cccs1 (configuration not stated)	0.0	i	i	-2.1	21.7%	-2.2%
COc1cccc(CNC(=O)C2CCCN(S(=O)(=O)c3cnc[nH]3)C2)c1 (configuration not stated)	0.0	i	i	-12.6	-0.9%	18.7%
CC1CCCCN1S(=O)(=O)c1cc2c3c(c1)CC(=O)N3CCC2 (configuration not stated)	/	i	i	-1.8	/	/
COc1cc(C(=O)NCCOc2ccccc2)cc(OC)c1OC	-7.2	?	i	-9.2	0.5%	1.5%
CCn1cc(S(=O)(=O)c2ccc(C)cc2C)c(=O)c2cc(F)c(N3CCCCC3)cc21	/	i	i	-4.7	/	/
COc1cccc(-c2noc(-c3cc(C(C)C)[nH]n3)n2)c1OC	/	i	i	7.8	/	/
CC(C)CCN1CCC(CN2C(=S)NC[C@@H]2Cc2ccccc2)CC1	-27.7	i	i	-49.8	-39.1%	-33.2%
CN(C)c1nc(NS(=O)(=O)c2ccc(Cl)cc2)nc(N(C)C)n1	-14.5	13µM*	i	14.0	1.8%	9.0%
O=C1c2cc(S(=O)(=O)NCCCO)ccc2-c2ccc(S(=O)(=O)NCCCO)cc21	-50.8*	i	i	2.0	-1.0%	0.0%
O=C(C1CCN(S(=O)(=O)N2CCOCC2)CC1)N1CCc2ccccc21	-8.5	i	i	-2.9	-12.1%	-5.5%
COc1ccc(CC(=O)NCCN2CCOCC2)cc1	9.6	i	i	-1.5	11.6%	17.4%
COc1ccc(CC(CC(=O)O)C(=O)NCc2ccccc2)cc1 (configuration not stated)	-68.8*	i	i	-8.7	-3.0%	12.1%
Cc1ccc(C(=O)N2CCN(c3ccc(NC(=O)COc4ccccc4C)cc3)CC2)cc1	43.4	?	18.4µM*	13.7	3.9%	9.5%
Cc1cccc(NC(=O)c2ccc(OCC3CCCO3)cc2)c1C (configuration not stated)	-2.2	20.6µM*	i	-4.4	1.6%	8.1%
Cc1cc(=O)[nH]c(SCC(=O)C23CC4CC(CC(C4)C2)C3)c1C#N	37.2	6.51µM*	?	3.0	?	?
COCCCNc1nc2ccccc2nc1NS(=O)(=O)c1cccs1	-63.9*	i	i	-2.7	-0.7%	19.8%
CC(C)Cn1c(O)c(N=NC(=O)c2cccc(S(=O)(=O)N3CCCCC3)c2)c2ccccc21	-11.2	2.06µM*	?	16.2	?	?
CCC(C)c1ccc(N(C(=O)c2ccco2)C(C(=O)NC2CCCC2)c2cccnc2)cc1 (configuration not stated)	0.4	?	i	-1.9	0.8%	11.9%
